Screens from PubChem.
Rpn11 block: Rpn11 (PSMD14) deubiquitinase inhibitors, primary screen, biochemical, fluorescence polarization, uHTS | AID 588493, 2011 | inhibition, % at 20 µM | human 26S proteasome, Ub4-pepOG fluorescence polarization; 20S core pre-blocked with epoxomicin | hit rate 0.59% among 360,000 | 26S proteasome non-ATPase regulatory subunit 14 (Homo sapiens), O00487;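 active means inhibition at 20 µM, scaled to each plate's controls, above about 33%, limit read from the data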
TPT1 inh: Candida albicans TPT1 enzyme inhibitors, primary screen, biochemical, fluorescence polarization. tRNA 2'-phosphotransferase TPT1 (Candida albicans SC5314). recombinant caTPT1, FP RNA substrate dephosphorylation. inhibition, % at 5 µM. hit rate 0.81% among 300,000;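 active means inhibition above the mean of all tested compounds plus 3 SD, set per screening campaign, cut at about 24% in these data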;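 further: plate controls were DMSO alone for no effect and ferristatin control at 100 nM for full effect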
Myeloid diff MLP: induction of myeloid progenitor differentiation, primary screen, cell-based, flow cytometry, MLPCN library. ER-HoxA9 myeloid progenitors, lysozyme-GFP differentiation. hit rate 1% among 360,000. AID 624256, 2012. calls only at 10 µM;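 active means normalized GFP-positive differentiation at or above the plate's own cutoff, the solvent-only control mean plus 3 SD; inconclusive means no clear call, values can overlap the other calls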;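 further: cells exposed to compound for four days before flow analysis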
HNF4A DNA FP: change in binding of human HNF4A to DNA, primary screen, biochemical, fluorescence polarization, FITC-DNA; Hepatocyte nuclear factor 4-alpha (Homo sapiens), P41235; activity change, % at 10 µM; hit rate 0.3% among 360,000; 1 h; AID 1224865, 2016; in the data active means activity change above about 30%, passing the limit was not always enough
Target sequence (P41235 whole entry, looked up): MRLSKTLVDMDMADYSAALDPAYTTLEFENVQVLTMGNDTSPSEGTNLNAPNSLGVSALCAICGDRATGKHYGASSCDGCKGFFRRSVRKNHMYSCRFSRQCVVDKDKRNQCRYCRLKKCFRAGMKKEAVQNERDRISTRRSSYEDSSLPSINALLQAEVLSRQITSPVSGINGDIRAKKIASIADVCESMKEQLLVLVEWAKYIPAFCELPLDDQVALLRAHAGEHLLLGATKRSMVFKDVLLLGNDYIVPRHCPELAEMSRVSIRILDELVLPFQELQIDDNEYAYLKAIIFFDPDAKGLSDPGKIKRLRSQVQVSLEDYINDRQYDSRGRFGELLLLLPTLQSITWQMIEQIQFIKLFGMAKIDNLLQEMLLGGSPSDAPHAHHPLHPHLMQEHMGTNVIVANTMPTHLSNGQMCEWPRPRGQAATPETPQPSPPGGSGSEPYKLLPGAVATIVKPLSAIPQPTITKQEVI
caTPT1 confirm: Candida albicans TPT1 inhibitors, confirmation, biochemical, fluorescence polarization, triplicate; hit rate 74% among 2,400; inhibition, % at 5 µM; shares compounds with TPT1 inh; recombinant caTPT1, RNase T1 coupled; AID 2149, 2009;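 active means inhibition above the primary screen limit, the mean inhibition of all tested compounds plus 3 SD, cut at about 25% in these data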
RNase T1 counter: RNase T1 inhibitors, counter-screen for TPT1 inhibitor project, biochemical, fluorescence polarization; shares compounds with TPT1 inh; RNase T1 cleavage, 1536-well; inhibition, % at 5 µM; hit rate 83% among 2,400; AID 2153, 2009;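 active means inhibition above the solvent-only control well mean plus 3 SD, limit set per screening run, cut at about 23% in these data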;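 further: plate controls were DMSO wells with enzyme for no effect and wells without RNase T1 for full effect; inhibitors block cleavage so intact labeled substrate keeps polarization high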
Target sequence (P00651 whole entry, looked up): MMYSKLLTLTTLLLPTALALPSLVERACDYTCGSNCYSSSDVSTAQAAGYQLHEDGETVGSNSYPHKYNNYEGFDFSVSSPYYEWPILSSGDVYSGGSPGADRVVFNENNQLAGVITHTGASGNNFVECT
* = called active by the depositor. Compounds with a hit are over-represented: about 2.1% of the library has one in this group of screens.

N=c1oc2cc(O)ccc2cc1C(=O)Nc1ccc(Cl)cc1 was read as Rpn11 block 12.5, TPT1 inh 49.7*, Myeloid diff MLP inactive, HNF4A DNA FP 34.0, caTPT1 confirm 70.5* and RNase T1 counter 79.6*.
Screening Cc1cc(OC(C)C(=O)N2CCN(c3ccccc3)CC2)c2c(C)c(C)c(=O)oc2c1 (configuration not stated) returned Rpn11 block -4.9, TPT1 inh 28.8*, Myeloid diff MLP inactive, HNF4A DNA FP 2.7, caTPT1 confirm 1.2 and RNase T1 counter 2.5.
Cc1ccc(C(=O)c2c3ccccc3[n+]([O-])n2CCC(N)=O)cc1 was read as Rpn11 block -2.3, TPT1 inh -2.0, Myeloid diff MLP inactive and HNF4A DNA FP 3.7.
Screening Cc1ccc(/C(C#N)=C\c2ccc(N3CCOCC3)o2)cc1 returned TPT1 inh 121.4*, Myeloid diff MLP inactive, HNF4A DNA FP 80.5*, caTPT1 confirm 153.8* and RNase T1 counter 147.2*.
Screening Cc1ccccc1-n1c(O)c(/C=C/C=Nc2ccccc2)c(=O)[nH]c1=O returned TPT1 inh 153.7*, Myeloid diff MLP inactive, HNF4A DNA FP 170.9, caTPT1 confirm 168.4* and RNase T1 counter 157.1*.
For CC(C)(C)NC(=O)CSc1nc(O)cc(=O)n1-c1ccccc1F the results were TPT1 inh 109.2*, Myeloid diff MLP inactive, HNF4A DNA FP 78.2*, caTPT1 confirm 84.2* and RNase T1 counter 94.3*.
For FC(F)(F)c1ccc(Oc2ccc(Cl)cc2Br)nc1 the results were Rpn11 block -3.2, TPT1 inh 6.4, Myeloid diff MLP inactive and HNF4A DNA FP -1.9.
For COc1ccc(Cn2c(-c3ccc(OC)cc3)nc3c(c(=O)c4ccccc4n3C)c2=O)cc1 the results were TPT1 inh -1.9.
`COC(=O)c1ccc(C)c(NC(=O)CCSc2ccccc2)c1` gave Rpn11 block -6.9, TPT1 inh -3.8, Myeloid diff MLP inactive and HNF4A DNA FP 0.1.
For COc1ccc(Nc2ccc(S(=O)(=O)N3CCCCC3)cc2[N+](=O)[O-])cc1Cl the results were Rpn11 block 2.6, TPT1 inh -1.4, Myeloid diff MLP inactive and HNF4A DNA FP 0.2.
Fc1ccc(C2=NN(c3ccccc3)C(c3ccco3)C2)cc1 (configuration not stated) was read as Rpn11 block 3.6, TPT1 inh -1.5, Myeloid diff MLP inactive and HNF4A DNA FP 3.5.
O=C(CCN1C(=O)/C(=C/c2ccc(Cl)cc2)SC1=S)Nc1ccc(C(=O)O)cc1 was read as Rpn11 block -3.3, TPT1 inh -1.6, Myeloid diff MLP inactive and HNF4A DNA FP -2.3.
Screening COc1ccccc1/C=C/C=C1\Oc2c(ccc(O)c2CN(C)C)C1=O returned TPT1 inh 31.9*, Myeloid diff MLP inactive, HNF4A DNA FP 58.2, caTPT1 confirm 33.0* and RNase T1 counter 44.6*.
C=Cc1ccc(N=Cc2c(O)ccc3ccccc23)cc1 was read as TPT1 inh 39.5*, Myeloid diff MLP inactive, HNF4A DNA FP 80.0, caTPT1 confirm 128.9* and RNase T1 counter 132.6*.
Screening CN(C)/C=C/C(=O)c1ccc(N2CCN(c3ncc(C(F)(F)F)cc3Cl)CC2)cc1 returned Rpn11 block 27.3, TPT1 inh 80.2*, Myeloid diff MLP inactive, HNF4A DNA FP 2.3, caTPT1 confirm 15.4 and RNase T1 counter 19.1.
`O=C(O)/C=C/c1cn(-c2ccccc2)nc1-c1ccc(-c2ccc([N+](=O)[O-])cc2)o1` gave TPT1 inh 68.9*, Myeloid diff MLP inactive, HNF4A DNA FP -15.8, caTPT1 confirm 84.3* and RNase T1 counter 91.0*.
`Cc1ccc(C)c(S(=O)(=O)N2CCCC2CNC(=O)C(=O)NCc2ccccc2C)c1` (configuration not stated) gave Rpn11 block -4.9, TPT1 inh 1.2, Myeloid diff MLP inactive and HNF4A DNA FP 1.0.
For Cc1c(N=C2N=C(NC(=O)c3cccs3)c3ccccc32)c(=O)n(-c2ccccc2)n1C the results were TPT1 inh 84.6*, Myeloid diff MLP inactive, HNF4A DNA FP 48.1, caTPT1 confirm 112.9* and RNase T1 counter 113.1*.
For CCOC(=O)c1nnn2c1nc(SCC(C)=O)c1ccccc12 the results were Rpn11 block -7.7, TPT1 inh -0.3, Myeloid diff MLP inactive and HNF4A DNA FP 0.4.
`O=C(CP(=O)(c1ccccc1)c1ccccc1)Nc1nc2ccc(Cl)cc2s1` gave Rpn11 block 6.2, TPT1 inh 3.2, Myeloid diff MLP inactive and HNF4A DNA FP 1.1.
`COc1cccc(-c2nnc3sc(-c4ccccc4)nn23)c1` gave Rpn11 block -8.8, TPT1 inh -1.3, Myeloid diff MLP inactive and HNF4A DNA FP 3.5.
CNc1ccc(Br)cc(C(=O)/C=C/c2ccc(OC)cc2)c1=O was read as Rpn11 block -8.8, TPT1 inh 52.8*, Myeloid diff MLP inactive, HNF4A DNA FP -4.8, caTPT1 confirm 36.1* and RNase T1 counter 46.5*.
For N#C/C(=C\c1ccc(N2CCOCC2)o1)C(=O)NC1CCCCC1 the results were TPT1 inh 162.9*, Myeloid diff MLP inactive, HNF4A DNA FP 166.3, caTPT1 confirm 176.7* and RNase T1 counter 169.0*.
CC(C)N1CCC2(CC1)C(C#N)=C(N)NC(S)=C2C#N was read as TPT1 inh 67.8*, caTPT1 confirm 37.7* and RNase T1 counter 47.0*.
For COc1ccccc1NC(=O)/C(C#N)=C/c1cc([N+](=O)[O-])ccc1N1CCCC1 the results were Rpn11 block -139.6, TPT1 inh 38.1*, Myeloid diff MLP inactive, HNF4A DNA FP -105.4, caTPT1 confirm 74.0* and RNase T1 counter 85.5*.
O=C(NC1CCN(C(=S)Nc2ccc(F)cc2)CC1)c1ccco1 was read as Rpn11 block 1.3, TPT1 inh 1.1, Myeloid diff MLP inactive and HNF4A DNA FP 3.0.
`O=C(O)Cc1sc(Nc2ccccc2)nc1-c1cccs1` gave TPT1 inh 42.4*, Myeloid diff MLP active, HNF4A DNA FP 45.2*, caTPT1 confirm 36.3* and RNase T1 counter 46.3*.
